# Bioassay records as filed in PubChem.
# Rows were chosen to be rich in hits. Some 2.4% of all compounds tested hit in one or more screens of this group.
# Imprint erasure: inducers of genomic imprint erasure in mouse ES cells | mouse ES Peg3-LacZ reporter, beta-gal luminescence, 40 h | Potency, µM (highest dose often 60.7 µM), actives largely listed as activators | actives 0.02% (n = 110,000) | AID 1948
#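 Imprint erasure is scored as LacZ activity from the silenced maternal Peg3 allele in feeder-free female ES cells cultured 40 h with LIF. Luminescence is normalized to in-plate negative controls and fitted to the Hill equation.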
# Luciferase inh: firefly luciferase inhibition; P08659; purified firefly luciferase, luminescence, 8 min; AID 411; actives 2.2% (n = 72,000); Potency, µM (highest dose often 57.1 µM), usual class: inhibitors; also: nearly all actives have a fitted effect of over 40% in size
# Target sequence (P08659 whole entry, looked up): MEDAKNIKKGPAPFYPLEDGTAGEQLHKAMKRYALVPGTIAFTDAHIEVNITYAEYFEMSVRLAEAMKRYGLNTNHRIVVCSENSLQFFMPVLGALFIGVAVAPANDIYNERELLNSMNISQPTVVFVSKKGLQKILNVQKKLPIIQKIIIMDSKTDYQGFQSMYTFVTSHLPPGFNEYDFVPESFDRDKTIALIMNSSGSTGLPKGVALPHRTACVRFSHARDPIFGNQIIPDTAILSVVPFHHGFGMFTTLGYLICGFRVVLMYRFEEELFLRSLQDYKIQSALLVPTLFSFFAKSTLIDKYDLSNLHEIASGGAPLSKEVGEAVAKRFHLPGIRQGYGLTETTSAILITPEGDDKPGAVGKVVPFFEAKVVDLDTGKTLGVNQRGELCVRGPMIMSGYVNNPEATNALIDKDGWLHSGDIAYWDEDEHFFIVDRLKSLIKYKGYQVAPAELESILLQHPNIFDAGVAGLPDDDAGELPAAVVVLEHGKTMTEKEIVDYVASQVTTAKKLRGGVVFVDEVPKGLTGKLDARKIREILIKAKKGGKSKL
#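 Titration-based qHTS; buffer 50 mM imidazole pH 7.2, 50 mM KCl, 7 mM MgCl2, 10 uM ATP, 0.01% Tween 20, 0.05% BSA; luciferase/luciferin detector mix added after compound; 8 min, ambient; luminescence.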
# IkB signaling: IkB pathway inhibition in ABC-DLBCL cells. Potency, µM (top dose mostly 57.1 µM). actives 0.04% (n = 110,000). ABC-DLBCL IkBa-CBG/CBR dual luciferase ratio, 4 h; response scale: scaled: untreated 0%, proteasome inhibitor 100%; active = well fitted curve in the direction sought with a large enough effect in the signal ratio, not every such curve was filed as active; inconclusive = small, poorly fitted or top-dose-only effect, or a change in a side signal; the % refers to the signal ratio;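 also: the direction sought is a rising ratio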
#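 Curves were fitted separately to fusion (green), unfused (red) and ratio luminescence, then classed by r2, magnitude and activity. Cells: OCI-Ly3, 4 h compound plus doxycycline at 37C; 10 uM MG-132 defined full response.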
# p53ts 39C tox: cytotoxicity in p53ts cells at nonpermissive temperature. H1299-p53A138V viability at 39C, ATP luminescence, 24 h. Potency, µM (doses to about 46.1 µM), actives largely listed as cytotoxic. actives 1.5% (n = 130,000); also: nearly all actives have a fitted effect of over 55% in size
# p53ts 32C kill: cytotoxicity in p53ts cells at permissive temperature | H1299-p53A138V at 32C, ATP luminescence viability, 24 h | Potency, µM (titrated, usually from 46.1 µM), most hits filed as cytotoxic | actives 0.93% (n = 130,000) | AID 924; also: nearly all actives have a fitted effect of over 55% in size
#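 Viability by ATPlite luminescence after 24 h compound treatment (up to 46 uM) at the permissive 32C. Cells are H1299 carrying p53 A138V. Scale runs from DMSO basal to 100 uM tamoxifen as full kill; AC50 from Hill fits.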
# Hits are given with their value; i = inactive; ? = inconclusive; nt = no result given; ! = not active in a repeat; [ ] = dose if it differs, or a comment. Unless noted, calls follow the shape of the dose curve; as a rule, active = well fitted curve in the direction sought with a large enough effect; inconclusive = small, poorly fitted or top-dose-only effect, or another doubt; inactive = no such curve, though single readings can be large; an effect the other way counts as inactive or inconclusive.
SMILES,Imprint erasure,Luciferase inh,IkB signaling,p53ts 39C tox,p53ts 32C kill
CCOc1ccc(-c2cc(C(=O)N3CCN(c4cccc(C)c4)C(C)C3)c3ccccc3n2)cc1 (stereo not given),i[10.9 µM],nt,?,?,?
Cn1cc(Cl)c(-c2nc3ccccc3[nH]2)n1,i,25.1µM,?,i,?
Cc1cccc(-c2nc(SCc3cc(=O)c4c(C)cc(C)cc4[nH]3)n[nH]2)c1,i[10.9 µM],nt,i,20µM,?
Cc1ccc(N2C(=O)c3ccc(N)cc3C2=O)cc1,i,16µM,i,i,i
CC1N/C(=C\C(=O)c2ccccc2)N(O)C1(C)C (stereo not given),i,13µM,i,13µM,10µM
O=c1c(-c2ccc3c(c2)OCCO3)coc2cc(O)cc(O)c12,i,?,?,7.94µM,12.6µM
O=C(O)CCCC(=O)Nc1cccc(-c2nc3ccccc3[nH]2)c1,i,20µM,?,i,i
COc1ccc(-c2cc(C(=O)OCC(=O)N3CCCC3)c3ccccc3n2)cc1,i,20µM,?,6.31µM,12.6µM
O=C(CSc1ccccc1)Nc1ccc(-c2nc3ccccc3[nH]2)cc1,nt,nt,nt,i,nt
COc1ccc(-c2noc(CSc3nc(N)cc(=O)[nH]3)n2)cc1OC,i[10.9 µM],nt,i,i,i
CCOc1ccc2nc(N3CCOCC3)nc(C)c2c1,i,16µM,i,?,?
CCCCn1c(=N)c(S(=O)(=O)c2ccc(Cl)cc2)cc2c(=O)n3cccc(C)c3nc21,i[10.9 µM],nt,i,i,i
Cc1ccc(OCCSc2nc(-c3ccccc3C)nc3cc(=O)[nH]n23)cc1Cl,i[10.9 µM],nt,?,25.1µM,i
CCc1ccc(C(=O)c2cn(CC(=O)Nc3cc(OC)cc(OC)c3)c3ccc(CC)cc3c2=O)cc1,i[10.9 µM],nt,?,13µM,i
CCCc1cc(C(=O)Nc2cccc(Cl)c2)no1,i,16µM,?,i,i
Cc1ccc(NC(=O)Cc2ccc(-n3c(C)nc4cccnc43)cc2)c(Cl)c1,i[10.9 µM],nt,?,i,i
Cc1cc2c(cc3c(SCc4ccc(Cl)cc4)nnc(C)n32)o1,i[10.9 µM],nt,i,10µM,i
CC(=O)c1ccc(NC(=O)CSc2nccn2Cc2ccc3c(c2)OCO3)cc1,i[10.9 µM],nt,i,i,i
CC(C)(C)c1ccc(C(=O)/C=C2\NC(=O)CS2)cc1,i,2.51µM,i,7.94µM,10µM
COc1cccc(-n2c(SCc3ccccc3C)nc3c([nH]c4ccccc43)c2=O)c1,i[10.9 µM],nt,i,?,i
CC(C)Oc1ccc(C(=O)Nc2nnc3n2CCS3)cc1,i[10.9 µM],nt,i,12.6µM,?
COc1ccc(OC)c(Nc2nc(-c3cccs3)cs2)c1,i,i,i,i,i
CCCCN(CC)CCCNC(=O)C1CCN(c2nc3ccc(CC)cc3s2)CC1,i[10.9 µM],nt,i,20µM,13µM
Cc1oc2c(C)c3oc(=O)c(CC(=O)N4CCCCC4)c(C)c3cc2c1C,i[10.9 µM],nt,?,i,i
O=C(Cn1c(=O)n(-c2ccccc2)c(=O)c2ccc(C(=O)NCc3ccc4c(c3)OCO4)cc21)Nc1ccc(Br)cc1,i[10.9 µM],nt,i,i,i
SMILES,Imprint erasure,Luciferase inh,IkB signaling,p53ts 39C tox,p53ts 32C kill
O=C(CSc1cn(CC(=O)N2CCCC2)c2ccccc12)Nc1ccc(Cl)cc1,i[10.9 µM],nt,?,13µM,i
COc1ccc(C(=O)Nc2nnc(SCc3cc(=O)n4cccc(C)c4n3)s2)cc1,i[10.9 µM],nt,i,i,i
C=C[C@@](C)(O)CC[C@H]1[C@]2(C)CCCC(C)(C)[C@H]2CC[C@]1(C)O,nt,i[11.4 µM],i[11.4 µM],nt,nt
CSc1ccc(C2CC(=O)Oc3c2c(=O)n(C)c2ccccc32)cc1 (stereo not given),i[10.9 µM],nt,?,i,i
CN(C)c1ccc(-c2nc(NCc3cccnc3)c3ccccc3n2)cc1,i,i[2.29 µM],i[11.4 µM],4µM,5µM
CCOc1ccc(CN2CCN(Cc3ccc4c(c3)c3ccccc3n4CC)CC2)cc1,i[10.9 µM],nt,?,?,i
Cc1cc(NCCCN2CCOCC2)n2ncc(-c3ccccc3)c2n1,i,12.6µM,i,i,i
O=C(Nc1ccc(Cl)cc1)C1CCCN(S(=O)(=O)c2ccc3[nH]c(=O)ccc3c2)C1 (stereo not given),?,nt,?,i,i
CCCc1cc(C(=O)Nc2cccc(C(C)=O)c2)no1,i,i,i,i,i
O=C(c1ccccc1)c1ccc(N2CCCC2)cc1,i,12.6µM,i,?,?
Cc1cccc(-n2ncc3c(N4CCN(c5ccccc5)CC4)ncnc32)c1,i[10.9 µM],nt,i,i,i
CSc1cccc(Nc2cc(C(=O)NCCc3ccc(Cl)cc3)c3ccccc3n2)c1,i[10.9 µM],nt,?,?,i
COc1ccccc1N1CCN(c2ncnc3c2cnn3-c2cc(Cl)ccc2C)CC1,i[10.9 µM],nt,?,13µM,?
O=C(Nc1cccc(-c2nc3ncccc3o2)c1)c1ccc(-c2cccc(Cl)c2Cl)o1,i[10.9 µM],nt,?,13µM,10µM
c1ccc(OCc2nc3ccccc3[nH]2)cc1,i,25µM,?,?,?
Cc1ccc(-n2ncc3c(NC4CCCCC4)ncnc32)cc1Cl,i[10.9 µM],nt,?,?,?
CC(=O)c1ccc(N2CCN(C(=O)c3cc(-c4ccc5c(c4)OCO5)nc4ccccc34)CC2)cc1,i,7.9µM,i,i,i
CC/C(=C(\c1ccccc1)c1ccc(OCCN(C)C)cc1)c1ccccc1,i,i,?,32µM!,32µM!
O=c1ccn([C@@H]2O[C@@H](COP(=O)(O)OP(=O)(O)O)[C@H](O)[C@@H]2O)c(=O)[nH]1,nt,i,i,i,i
Cc1cc(C(=O)OCC(=O)N2CCOCC2)c2ccccc2n1,i,i,i,i,i
CC(=O)NCCc1ccc(O)c(O)c1,i,i,i,i,i
Cc1nc(N)sc1-c1csc(Nc2ccccn2)n1,i,13µM,?,i,i
CCOc1ccc(-c2cc(C(=O)N3CCN(c4ccc(C)cc4)C(C)C3)c3ccccc3n2)cc1 (stereo not given),i[10.9 µM],nt,i,20µM,16µM
Fc1ccc(-c2nc3n(n2)Cc2ccccc2-3)cc1,i,3.98µM,i,?,15.8µM
Cc1ccc(C)c(NC(=O)C(=O)NCCc2csc3nc(-c4ccccc4C)nn23)c1,i[10.9 µM],nt,?,?,?
SMILES,Imprint erasure,Luciferase inh,IkB signaling,p53ts 39C tox,p53ts 32C kill
CCN(CC)c1ccc2cc(C(N)=O)c(=O)oc2c1,nt,nt,nt,i,i
COc1ccc(-c2c(C)c3ccc(O)c(CN4CCC(C)CC4)c3oc2=O)cc1OC,i[10.9 µM],nt,?,i,i
COc1ccc(N2CCN(c3ncnc4c3cnn4C)CC2)cc1,i[10.9 µM],nt,i,i,i
CCc1ccc(OCc2nc(-c3ccccn3)no2)c(Br)c1,i,12.6µM,i,10µM,15.8µM
O=C1[C@@H]2C=CC=CC2=NC(=S)N1CCN1CCC(=C(c2ccc(F)cc2)c2ccc(F)cc2)CC1,nt,i,i,i,i
Cc1ccc(C)c(NC(=O)Cn2c(=O)n(CC3CCCO3)c(=O)c3ccccc32)c1 (stereo not given),i[10.9 µM],nt,i,i,i
Brc1ccc2nc(CSc3ncn[nH]3)cn2c1,i,25.1µM,i,i,i
Cc1c(C(=O)Nc2ccccc2)sc2nc(-c3ccccc3)cn12,i,i,?,i,i
Cc1cc(C)c2c(=O)cc(CSc3n[nH]c(C)n3)[nH]c2c1,i[10.9 µM],nt,i,i,i
CNc1nc(-c2ccc(N(C)C)cc2)nc2ccccc12,i,i[2.29 µM],i[11.4 µM],10µM,13µM
CCOC(=O)c1cnc2ccc(Cl)cc2c1Nc1ccc(N2CCOCC2)cc1,i[10.9 µM],nt,?,i,i
CCn1cc(SCC(=O)NCc2ccc3c(c2)OCO3)c2ccccc21,i,2µM,?,5.01µM,5.01µM
O=C(CSc1ncc2c(n1)-c1ccccc1N(Cc1ccc(F)cc1)S2(=O)=O)c1ccc(Cl)cc1,i[10.9 µM],nt,?,i,i
COc1cc(NC(=O)c2cc3sccc3n2C)cc(OC)c1,nt,13µM,?,?,?
CC(C)c1ccc(OCc2nc(-c3ccccn3)no2)c(Br)c1,i,15.8µM,?,?,?
COC(=O)c1scc(-c2ccc(C)cc2)c1S(=O)(=O)N1CCN(c2cccc(OC)c2)CC1,i[10.9 µM],nt,?,i,i
